CtBP-E1A inh: blocks the CtBP interaction with E1A; AID 651724; hit rate 0.49% among 340,000; activity change, % (concentration not given with the values); AlphaScreen GST-E1A/His-CtBP binding, 1536-well; hits give low values; in the data active = activity change below about -65%; inconclusive = mostly about -30% to -63%
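In 5 uL wells, 23 nL compound meets equimolar GST-E1A and His-CtBP (5X stock 125 nM each) for 2 h, 37 °C. Beads (5X, 50 ug/mL) then 1 h, 37 °C, dark.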
G9a block: blocks human histone lysine methyltransferase G9a; Q96KQ7; Potency, µM (series often up to 102 µM), most hits filed as inhibitors; G9a H3K9 monomethylation, AlphaScreen, 2 h; hit rate 8.8% among 350,000; AID 504332; also: nearly all actives have a fitted effect of over 75% in size
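Step 1: enzyme (final 20 nM) with compound, 15 min RT. Step 2: substrate peptide 500 nM and SAM 20 uM, 2 h RT. Step 3: anti-H3K9me1 antibody and AlphaScreen beads, 10 min, then plate read.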
BAZ2B inh: blocks human BAZ2B; Q9UIF8; AlphaScreen BAZ2B-H3K14Ac peptide displacement; Potency, µM (titrated, usually from 114 µM), actives largely listed as inhibitors; hit rate 4.4% among 360,000; AID 504333; also: nearly all actives have a fitted effect of over 60% in size
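Inhibition is scored as reduced AlphaScreen emission. The BAZ2B/b-H3(5-23)K14Ac complex (50 nM each) in PBS pH 7.4, 0.01% Tween-20 meets compound (up to 110 uM) for 30 min at RT before bead addition.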
JMJD2A Tudor: inhibitors of human JMJD2A Tudor domain; AlphaScreen JMJD2A-Tudor / H3K4me3 peptide binding; Potency, µM (doses to about 114 µM), usual class: inhibitors; AID 504339; hit rate 4.4% among 390,000; also: nearly all actives have a fitted effect of over 50% in size
HP1b chromo inh: HP1-beta chromodomain-methylated histone interaction inhibition | P83916 | AlphaScreen HP1-beta / biotin-H3K9me3 peptide binding | Potency, µM (series often up to 114 µM), most hits filed as inhibitors | hit rate 0.56% among 390,000 | AID 540317; also: nearly all actives have a fitted effect of over 70% in size
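Compound inhibition of the preformed complex between 50 nM HP1-beta and 50 nM biotinylated H3K9me3 peptide was read by AlphaScreen. Buffer was PBS pH 7.4 with 0.01% Tween-20. Incubations ran 30 min at room temperature, with 10 ug/mL donor/acceptor beads.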
Six1-Eya2 inh: inhibitors of human Six1/Eya2 interaction | hit rate 0.56% among 360,000 | activity change, % (concentration not given with the values) | AlphaScreen GST-Six1/His-Eya2 binding, biochemical; hits give low values; in the data active = activity change below about -65%; inconclusive = mostly about -30% to -63%
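Compounds are tested against tagged Six1 and Eya2 proteins bridged by glutathione donor and nickel acceptor beads; after a one-hour incubation at 37 °C without light, AlphaScreen emission is recorded.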
Large screens that a line does not name were inactive; ! = repeats disagree. In the library only some 10% were active in any assay of this set; here they are far more common. Unless noted, calls follow the shape of the dose curve; as a rule, active = well fitted inhibition curve with a large enough effect; inconclusive = small, poorly fitted or top-dose-only effect; inactive = no such curve, though single readings can be large or run the other way.

CN(C)c1ccc(-c2nn3c(-c4ccc(Cl)cc4)nnc3s2)cc1	none
CC1(C)Cc2c(sc3ncn(N)c(=N)c23)CO1	none
CCc1ccc(CC)c(S(=O)(=O)Nc2ccc(O)c(C(=O)O)c2)c1	none
O=C(NCCN1CCCC1)c1ccc2c(c1)N(Cc1ccc(F)cc1)C(=O)c1ccccc1S2=O (stereo not given)	G9a block 40µM
CCCCNC(=O)C(NC(=O)c1cnccn1)C(=O)c1ccccc1 (stereo not given)	none (no result: G9a block, BAZ2B inh, JMJD2A Tudor, HP1b chromo inh)
CCOC(=O)C1CCCN(S(=O)(=O)CCNC(=O)c2cccc(OC)c2)C1 (stereo not given)	G9a block 11.2µM
COc1ccc(CNS(=O)(=O)c2ccc3c(c2)CC(C)N3C(=O)C2CC2)cc1 (stereo not given)	none
COc1ccc(C(O)c2ncc(-c3ccccc3C)[nH]2)cc1 (stereo not given)	none (no result: G9a block, BAZ2B inh, JMJD2A Tudor, HP1b chromo inh)
CN(C)c1ccc(Nc2ncnc3sc4c(c23)CCCC4)cc1	G9a block inconclusive, BAZ2B inh 31.6µM, JMJD2A Tudor 25.1µM, HP1b chromo inh 22.4µM (no result: CtBP-E1A inh, Six1-Eya2 inh)
O=C1NC[C@H](CCCCN2C[C@H](Cc3ccccc3)N(CCC3CCCCC3)C(=O)C2=O)N(Cc2ccccc2)C1=O	none (no result: G9a block, BAZ2B inh, JMJD2A Tudor, HP1b chromo inh)
COc1cc(NC(=O)Nc2ccccc2)c(OC)cc1NC(=O)CN1CCCCC1	CtBP-E1A inh inconclusive, BAZ2B inh 50µM, JMJD2A Tudor 40µM, HP1b chromo inh inconclusive, Six1-Eya2 inh inconclusive
COc1ccc(S(=O)(=O)N(C)C)cc1NC(=O)Cc1ccc(S(=O)(=O)N2CCOCC2)s1	none
CCOC(=O)c1c(/N=C/c2ccc(C)cc2O)sc2c1CCC2	G9a block 45µM, BAZ2B inh inconclusive
Cc1ccc(CNC(=O)C2CCCN2S(=O)(=O)c2ccc(F)cc2)cc1 (stereo not given)	none (no result: G9a block)
COc1ccc(C(=O)[C@H]2[C@H]3C(=O)N(c4ccccc4)C(=O)[C@H]3C3C=CC=NN32)cc1 (stereo not given in full)	G9a block inconclusive, JMJD2A Tudor inconclusive
COc1ccc(S(=O)(=O)N2Cc3ccccc3CC2C(=O)Nc2ccc3c(c2)OCO3)cc1 (stereo not given)	none
C[n+]1ccc(/C=C/c2ccccc2O)c2ccccc21	G9a block 25µM, BAZ2B inh inconclusive, JMJD2A Tudor inconclusive
CN1CCN(S(=O)(=O)c2ccc(NC(=S)NC(=O)c3ccc(Cl)cc3)cc2)CC1	G9a block 18µM, JMJD2A Tudor inconclusive, HP1b chromo inh inconclusive, Six1-Eya2 inh inconclusive
CC(=O)c1c(C(C)=O)c(C)n(-c2ccc(C(=O)O)cc2)c1C	none
O=C(CSc1nc(-c2cccs2)cc(C(F)(F)F)n1)Nc1cc(OCC(F)(F)F)cc([N+](=O)[O-])c1	JMJD2A Tudor 22µM
N=C1S/C(=C\c2ccco2)C(=O)N1c1nccs1	G9a block 35µM, BAZ2B inh inconclusive (no result: CtBP-E1A inh)
CC/C(=N/O)c1cnnc(SC)n1	none
CC(=O)c1cccc(OCC(O)CNCCOc2ccc(C)cc2)c1 (stereo not given)	G9a block 40µM, BAZ2B inh 50µM, JMJD2A Tudor 4µM
COc1ccc(C(=O)Nc2ccc(NC(=O)c3cc(OC)c(OC)c(OC)c3)cn2)cc1	G9a block 40µM, BAZ2B inh inconclusive
O=C(CSc1nc2ccccc2s1)NCCOc1ccc(Cl)cc1	none
COCC1CCN(C(=O)c2cc(COc3ccc4ncccc4c3)on2)CC1	JMJD2A Tudor 16µM (no result: G9a block)
O/C=c1\ccc2cccc3nc(C(F)(F)F)nc1c23	CtBP-E1A inh inconclusive, BAZ2B inh inconclusive, JMJD2A Tudor 89.1µM
CCOc1ccc(OCCCCn2ccnc2)cc1	G9a block inconclusive, BAZ2B inh 50µM, JMJD2A Tudor 20µM, HP1b chromo inh inconclusive
CCC1CCc2c(sc(N)c2C(N)=O)C1 (stereo not given)	JMJD2A Tudor inconclusive (no result: G9a block, BAZ2B inh)
COc1ccc(N2CCN(C(=O)c3ccc(S(=O)(=O)N4CCOCC4)cc3)CC2)cc1	G9a block 8.9µM
O=C1NC(=S)N/C1=C\c1ccccc1OCc1ccc(C(=O)O)cc1	JMJD2A Tudor 79µM (no result: G9a block)
COCCCNCCCOc1ccc(C)cc1Br	G9a block inconclusive, BAZ2B inh 50µM, JMJD2A Tudor 3.5µM
CCOC(=O)CSc1nc2ccc(NC(=O)COc3ccccc3C)cc2s1	none (no result: CtBP-E1A inh, Six1-Eya2 inh)
Cc1ccc(C)n1-c1ccc(C(=O)O)cc1	G9a block 8.91µM, BAZ2B inh 12.6µM (no result: CtBP-E1A inh, JMJD2A Tudor, HP1b chromo inh, Six1-Eya2 inh)
CC1(C)CC(=O)C(N=Nc2ccc(S(=O)(=O)N3CCOCC3)cc2)=C(O)C1	JMJD2A Tudor 35µM
CCC(C(=O)NC(N)=O)c1ccccc1 (stereo not given)	none (no result: CtBP-E1A inh, BAZ2B inh, JMJD2A Tudor, HP1b chromo inh, Six1-Eya2 inh)
CCCOc1ccc(C(=O)Nc2ccc(NC(=O)c3ccc(Br)cc3)cc2)cc1	none (no result: CtBP-E1A inh, Six1-Eya2 inh)
COc1ccc(-c2n[nH]c(=S)nc2-c2ccc(OC)cc2)cc1	G9a block inconclusive, BAZ2B inh inconclusive
COc1cccc(CNC(=O)CCc2c(C)c3ccc(O)c(C)c3oc2=O)c1	none (no result: CtBP-E1A inh, Six1-Eya2 inh)
COC(=O)c1cc(-c2ccc(C)o2)nc2ccccc12	G9a block inconclusive, BAZ2B inh inconclusive, JMJD2A Tudor inconclusive, HP1b chromo inh inconclusive
COC(=O)c1nc(N2CCN(S(=O)(=O)c3ccc(C)cc3)CC2)c2ccccc2n1	none (no result: CtBP-E1A inh, G9a block, BAZ2B inh, Six1-Eya2 inh)
COC(=O)C1=C(C)N(Cc2ccco2)C(=O)N[C@@H]1c1ccccc1	G9a block inconclusive
Cc1ccccc1OCCCCCNCCO	none
CC(=O)/C(=N/Nc1ccccc1[N+](=O)[O-])N1CCCc2ccccc21	CtBP-E1A inh -74.5, G9a block 5.01µM, BAZ2B inh 5.62µM, JMJD2A Tudor 11.2µM, HP1b chromo inh 7.94µM, Six1-Eya2 inh -74.3
CCOC(=O)c1ccc(CC(=O)c2ccc(O)c(O)c2O)o1	BAZ2B inh 32µM, HP1b chromo inh inconclusive (no result: G9a block)
CCc1ccc(S(=O)(=O)ON2C(=O)c3ccccc3C2=O)cc1	G9a block inconclusive, BAZ2B inh inconclusive, JMJD2A Tudor 50.1µM, HP1b chromo inh 35.5µM
CC(C)C(=O)Nc1cccc(NC(=S)NC(=O)c2ccc3c(c2)OCO3)c1	JMJD2A Tudor 22µM
CSc1ccc(CN2CCCN(C)CC2)cc1	G9a block 10µM, BAZ2B inh 56µM, JMJD2A Tudor 13µM, HP1b chromo inh inconclusive
CC(C)CCC(C(=O)NC(C)c1ccccc1)C(=O)NC(C)c1ccccc1 (stereo not given)	BAZ2B inh inconclusive, JMJD2A Tudor 22µM

Screening results from PubChem.
